Activity calls are given as the source filed them. How the source made its calls: active means hit-call score of the fitted dose curve at least 0.9, where 1 is the maximum; inactive means score below 0.9.
Columns and labels:
[1] = biological target: CCAAT/enhancer-binding protein beta (Homo sapiens) (UniProt P17676); experiment: ATG_C_EBP_CIS: Attagene CIS-FACTORIAL HepG2 Assay for human CCAAT/Enhancer Binding Protein (C/EBP) beta (AID 2282927); conditions: HepG2 Attagene cis-factorial transcription factor reporter; actives raise or lower the signal
Sequence of CCAAT/enhancer-binding protein beta (Homo sapiens) (P17676 whole entry, looked up, the tested form may be a part): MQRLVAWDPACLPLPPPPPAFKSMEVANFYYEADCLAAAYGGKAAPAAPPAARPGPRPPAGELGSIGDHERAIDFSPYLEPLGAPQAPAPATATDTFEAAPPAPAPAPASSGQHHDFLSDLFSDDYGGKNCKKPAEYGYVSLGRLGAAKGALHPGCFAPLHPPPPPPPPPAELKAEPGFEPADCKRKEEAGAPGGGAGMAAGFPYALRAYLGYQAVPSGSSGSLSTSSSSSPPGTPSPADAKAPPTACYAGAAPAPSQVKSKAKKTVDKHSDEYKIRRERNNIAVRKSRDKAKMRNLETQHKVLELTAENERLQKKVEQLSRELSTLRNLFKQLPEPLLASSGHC
How it was run: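 Chemical-treated HepG2 cells (24 h) bearing cis-regulated reporter constructs were processed for total RNA, then reverse transcription, PCR amplification, fluorescent primer extension and fragment analysis; gain- and loss-of-signal were fitted against DMSO.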

[2] = ATG_CMV_CIS: Attagene CIS-FACTORIAL HepG2 Assay for human CMV (Internal Marker) (AID 2282928); conditions: HepG2 CMV promoter reporter, transcription factor profiling; actives raise or lower the signal;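 further: endpoint acts as a background internal control marker rather than a target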
How it was run: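 24 h chemical treatment, HepG2 with transient multi-reporter transfection; RNA → oligo(dT) RT → PCR → 6-FAM extension → HpaI digest → CE fluorescence. Bidirectional fit, DMSO negative control.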

[3] = ATG_DR4_LXR_CIS: Attagene CIS-FACTORIAL HepG2 Assay for human Liver X Receptor (LXR), DR4 submotif (AID 2282929); conditions: HepG2 Attagene DR4 cis-reporter, mRNA transcription; AC50: actives raise or lower the signal unless noted; outcome: actives raise or lower the signal unless noted
How it was run: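 Measures endogenous transcription factor activity via a DR4-driven reporter transcript in human HepG2 cells. Compounds incubated 24 h; mRNA quantified by RT-PCR and capillary electrophoresis, analysed as gain or loss of signal versus DMSO.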

[4] = biological target: Aryl hydrocarbon receptor (Homo sapiens) (UniProt P35869); experiment: ATG_Ahr_CIS: Attagene CIS-FACTORIAL HepG2 Assay for human Aryl Hydrocarbon Receptor (Ahr) (AID 2282930); conditions: HepG2 AhR cis-factorial reporter transcription; actives raise or lower the signal
Sequence of Aryl hydrocarbon receptor (Homo sapiens) (P35869 whole entry, looked up): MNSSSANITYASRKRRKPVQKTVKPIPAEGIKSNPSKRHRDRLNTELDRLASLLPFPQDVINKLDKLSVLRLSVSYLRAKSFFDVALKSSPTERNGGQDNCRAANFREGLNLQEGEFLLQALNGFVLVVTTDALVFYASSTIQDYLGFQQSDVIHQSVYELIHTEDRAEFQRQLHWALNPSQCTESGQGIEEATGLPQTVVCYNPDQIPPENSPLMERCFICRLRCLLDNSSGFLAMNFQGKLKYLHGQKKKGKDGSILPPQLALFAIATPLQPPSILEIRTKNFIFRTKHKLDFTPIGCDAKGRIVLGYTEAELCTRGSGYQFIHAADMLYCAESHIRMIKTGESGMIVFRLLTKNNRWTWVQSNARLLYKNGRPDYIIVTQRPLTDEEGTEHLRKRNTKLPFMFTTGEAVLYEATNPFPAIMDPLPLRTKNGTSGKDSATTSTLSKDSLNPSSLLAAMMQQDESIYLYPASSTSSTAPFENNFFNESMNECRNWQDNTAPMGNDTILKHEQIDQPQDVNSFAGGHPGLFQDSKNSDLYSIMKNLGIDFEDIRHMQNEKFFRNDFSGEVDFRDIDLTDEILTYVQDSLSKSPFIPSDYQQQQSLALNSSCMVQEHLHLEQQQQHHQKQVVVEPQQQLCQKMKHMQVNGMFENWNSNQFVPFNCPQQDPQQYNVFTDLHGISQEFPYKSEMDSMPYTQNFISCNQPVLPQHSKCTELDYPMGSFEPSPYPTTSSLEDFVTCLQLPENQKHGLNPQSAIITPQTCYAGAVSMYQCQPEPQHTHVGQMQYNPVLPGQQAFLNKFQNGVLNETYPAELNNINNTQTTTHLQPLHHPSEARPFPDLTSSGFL
How it was run: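 Following 24 h of chemical dosing, transfected HepG2 liver cells with cis-driven reporter units were lysed for RNA; reporter mRNA was quantified via RT-PCR and capillary electrophoresis, and responses fitted bidirectionally from DMSO.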

[5] = ATG_AP_1_CIS: Attagene CIS-FACTORIAL HepG2 Assay for human Activator Protein 1 (AP-1) (AID 2282931); conditions: HepG2 Attagene cis-factorial AP-1 reporter mRNA; actives raise or lower the signal
How it was run: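 Bidirectional concentration-response fitting against DMSO controls. Underlying signal: reporter mRNA from cis-promoter constructs in transiently transfected HepG2, measured after 24 h by RT-PCR and capillary electrophoresis.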

[6] = ATG_BRE_CIS: Attagene CIS-FACTORIAL HepG2 Assay for human Bone Morphogenetic Protein (BMP) Response Element (BRE) (AID 2282933); conditions: HepG2 BMP response element reporter, Attagene transcription factor profiling; actives raise or lower the signal
How it was run: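 After a 24 h chemical treatment, transiently transfected HepG2 cells were lysed for RNA; reporter transcripts were quantified by fluorescent RT-PCR and capillary electrophoresis, normalised to DMSO.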

[7] = biological target: Retinoic acid receptor alpha (Homo sapiens) (UniProt P10276); experiment: ATG_DR5_RAR_CIS: Attagene CIS-FACTORIAL HepG2 Assay for human Retinoic Acid Receptor Alpha (RARE), DR5 submotif (AID 2282934); conditions: HepG2 Attagene cis-factorial RARE DR5 reporter, mRNA; actives raise or lower the signal;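 on AC50: reporter responds to endogenous RAR alpha beta and gamma in HepG2 not RARA alone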
Sequence of Retinoic acid receptor alpha (Homo sapiens) (P10276 whole entry, looked up): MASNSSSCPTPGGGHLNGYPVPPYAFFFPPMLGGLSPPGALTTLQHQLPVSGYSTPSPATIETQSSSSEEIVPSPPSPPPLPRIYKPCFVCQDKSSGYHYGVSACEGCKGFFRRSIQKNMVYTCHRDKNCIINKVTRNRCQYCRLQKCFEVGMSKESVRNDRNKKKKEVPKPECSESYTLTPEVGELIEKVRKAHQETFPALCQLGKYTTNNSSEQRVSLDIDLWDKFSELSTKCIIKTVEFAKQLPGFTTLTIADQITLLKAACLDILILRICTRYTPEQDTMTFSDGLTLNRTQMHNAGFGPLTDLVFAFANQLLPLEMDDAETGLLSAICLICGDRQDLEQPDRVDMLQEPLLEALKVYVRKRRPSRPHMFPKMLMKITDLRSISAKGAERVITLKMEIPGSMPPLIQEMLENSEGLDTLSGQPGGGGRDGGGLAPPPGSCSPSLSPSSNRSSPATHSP
How it was run: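 Transfected HepG2 reporter cells are exposed to chemicals for 24 h. Then RNA is extracted and the DR5 element reporter transcript is measured by RT-PCR and capillary electrophoresis, with bidirectional curve fitting relative to DMSO.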

[8] = ATG_E_Box_CIS: Attagene CIS-FACTORIAL HepG2 Assay for human Enhancer Box (E-box) (AID 2282936); conditions: HepG2 E-box cis-reporter transcription, actives raise or lower the signal
How it was run: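 Endogenous transcription factor activity was sensed in human HepG2 liver cells through transfected cis-promoter reporter units. After 24 h of dosing, total RNA was reverse-transcribed and reporter cDNA resolved by capillary electrophoresis.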

[9] = ATG_EGR_CIS: Attagene CIS-FACTORIAL HepG2 Assay for human Early Growth Response 1 (EGR1) (AID 2282938); conditions: HepG2 Attagene CIS-FACTORIAL EGR reporter mRNA; actives raise or lower the signal
How it was run: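 Cell-based multiplex transcription assay: HepG2 carrying transfected cis-element reporter units, 24 h chemical treatment. Fluorescence from capillary electrophoresis of RT-PCR products gives mRNA levels; fitting is bidirectional relative to DMSO.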

[10] = ATG_M_19_CIS: Attagene CIS-FACTORIAL HepG2 Assay for M19 Transcription Factor (Internal Marker) (AID 2282939); conditions: HepG2 Attagene CIS-FACTORIAL M19 internal marker reporter; actives raise or lower the signal
How it was run: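 In this multiplexed cell assay, transiently transfected HepG2 reporter units report endogenous transcription-factor activity; after 24 hours of treatment, labelled reporter cDNA fragments are quantified by capillary electrophoresis and fitted bidirectionally against DMSO.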

[11] = ATG_ERE_CIS: Attagene CIS-FACTORIAL HepG2 Assay for Estrogen Response Element (ERE) (AID 2282940); conditions: HepG2 ERE cis-reporter, Attagene RNA transcript; actives raise or lower the signal
How it was run: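 Measuring endogenous transcription factor output, the assay doses transfected HepG2 cells for 24 hours and quantifies reporter transcripts by fluorescent RT-PCR and capillary electrophoresis, with DMSO as baseline.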

[12] = ATG_Ets_CIS: Attagene CIS-FACTORIAL HepG2 Assay for human Erythroblast Transformation Specific (ETS) (AID 2282941); conditions: HepG2 ETS cis-reporter transcription; AC50: actives raise or lower the signal unless noted; outcome: actives raise or lower the signal unless noted
How it was run: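 Cis-regulated reporter mRNA induction in HepG2 (transient transfection), 24 h exposure, RT-PCR plus capillary electrophoresis detection; DMSO serves as negative control and baseline.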

[13] = biological target: Hepatocyte nuclear factor 3-beta (Homo sapiens) (UniProt Q9Y261); experiment: ATG_FoxA2_CIS: Attagene CIS-FACTORIAL HepG2 Assay for human Forkhead box A2 (FOXA2) (AID 2282942); conditions: HepG2 cis-reporter transcription factor activity, 24 h; actives raise or lower the signal
Sequence of Hepatocyte nuclear factor 3-beta (Homo sapiens) (Q9Y261 whole entry, looked up): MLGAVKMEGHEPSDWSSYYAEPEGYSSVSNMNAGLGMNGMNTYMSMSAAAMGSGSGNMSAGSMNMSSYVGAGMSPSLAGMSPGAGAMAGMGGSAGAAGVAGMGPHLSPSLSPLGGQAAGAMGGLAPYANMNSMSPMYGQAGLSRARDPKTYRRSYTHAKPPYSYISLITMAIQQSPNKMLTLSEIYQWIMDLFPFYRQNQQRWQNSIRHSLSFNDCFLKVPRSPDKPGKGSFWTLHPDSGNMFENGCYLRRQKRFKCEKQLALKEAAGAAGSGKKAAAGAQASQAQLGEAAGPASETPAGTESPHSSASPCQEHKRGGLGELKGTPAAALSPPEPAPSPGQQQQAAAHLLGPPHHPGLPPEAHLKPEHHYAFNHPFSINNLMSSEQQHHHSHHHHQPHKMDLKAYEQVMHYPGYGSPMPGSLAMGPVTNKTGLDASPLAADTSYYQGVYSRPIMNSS
How it was run: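 In transiently transfected human HepG2 cells, promoter-driven reporter mRNA levels after 24 h chemical exposure are determined via RT-PCR with capillary electrophoresis. DMSO serves as baseline for bidirectional fitting.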

[14] = ATG_FoxO_CIS: Attagene CIS-FACTORIAL HepG2 Assay for human Forkhead box O (FoxO) (AID 2282943); conditions: HepG2 Attagene cis-reporter, FoxO element, mRNA; actives raise or lower the signal
How it was run: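 24 h chemical exposure, HepG2 with transient cis-MRTU transfection. RNA extraction, oligo(dT) RT, reporter-specific PCR, primer-extension labelling, HpaI digestion, CE fragment analysis; bidirectional fit, DMSO baseline.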

[15] = ATG_GLI_CIS: Attagene CIS-FACTORIAL HepG2 Assay for human Zinc Finger Protein GLI1 (AID 2282945); conditions: HepG2, Attagene cis-factorial reporter mRNA, GLI element; actives raise or lower the signal
How it was run: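 HepG2 cells transiently transfected with cis-promoter multiplexed reporter units report endogenous transcription factor activity. After 24 h chemical exposure, reporter mRNA was quantified by RT-PCR, 6-FAM labelling, HpaI digestion and capillary electrophoresis, with bidirectional fitting against DMSO.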

[16] = biological target: Bile acid receptor (Homo sapiens) (UniProt Q96RI1); experiment: ATG_IR1_CIS: Attagene CIS-FACTORIAL HepG2 Assay for human Nuclear Receptor Subfamily 1 Group H Member 4 (NR1H4), IR1 submotif (AID 2282946); conditions: IR1 reporter transcription, actives raise or lower the signal
Sequence of Bile acid receptor (Homo sapiens) (Q96RI1 whole entry, looked up): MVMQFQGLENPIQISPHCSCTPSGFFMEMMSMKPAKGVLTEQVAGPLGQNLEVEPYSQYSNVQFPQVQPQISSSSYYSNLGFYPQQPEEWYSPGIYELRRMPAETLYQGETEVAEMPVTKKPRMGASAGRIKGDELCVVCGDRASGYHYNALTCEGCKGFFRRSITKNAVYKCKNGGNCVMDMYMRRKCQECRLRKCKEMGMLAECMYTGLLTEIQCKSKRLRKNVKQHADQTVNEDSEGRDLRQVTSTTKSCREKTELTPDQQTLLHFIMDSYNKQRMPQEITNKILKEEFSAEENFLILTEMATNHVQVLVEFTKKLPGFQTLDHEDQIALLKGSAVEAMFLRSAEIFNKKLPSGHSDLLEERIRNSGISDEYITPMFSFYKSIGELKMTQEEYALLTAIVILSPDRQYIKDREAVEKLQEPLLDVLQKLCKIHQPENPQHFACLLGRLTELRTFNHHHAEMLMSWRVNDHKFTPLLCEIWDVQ
How it was run: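 Readout: reporter transcript levels by RT-PCR with fluorescent capillary electrophoresis, from HepG2 cells transiently transfected with multiplexed cis-regulated reporters and dosed 24 h. Gain- or loss-of-signal fitted versus DMSO negative control.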

[17] = ATG_AP_2_CIS: Attagene CIS-FACTORIAL HepG2 Assay for human Activator Protein 2 (AP-2) (AID 2282932); conditions: HepG2 AP-2 cis-reporter, Attagene transcription factor profiling; AC50: actives raise or lower the signal unless noted; outcome: actives raise or lower the signal unless noted
How it was run: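 Cells (HepG2) transfected with promoter-driven reporter constructs, treated 24 h. Total RNA reverse-transcribed, reporter cDNA PCR-amplified, FAM-labelled by primer extension, digested, resolved by capillary electrophoresis. Activity fitted both directions versus DMSO.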

[18] = biological target: Transcription factor E2F1 (Homo sapiens) (UniProt Q01094); experiment: ATG_E2F_CIS: Attagene CIS-FACTORIAL HepG2 Assay for human E2F Transcription Factor 1 (AID 2282935); conditions: HepG2 Attagene cis-reporter, E2F reporter RNA transcripts; actives raise or lower the signal
Sequence of Transcription factor E2F1 (Homo sapiens) (Q01094 whole entry, looked up): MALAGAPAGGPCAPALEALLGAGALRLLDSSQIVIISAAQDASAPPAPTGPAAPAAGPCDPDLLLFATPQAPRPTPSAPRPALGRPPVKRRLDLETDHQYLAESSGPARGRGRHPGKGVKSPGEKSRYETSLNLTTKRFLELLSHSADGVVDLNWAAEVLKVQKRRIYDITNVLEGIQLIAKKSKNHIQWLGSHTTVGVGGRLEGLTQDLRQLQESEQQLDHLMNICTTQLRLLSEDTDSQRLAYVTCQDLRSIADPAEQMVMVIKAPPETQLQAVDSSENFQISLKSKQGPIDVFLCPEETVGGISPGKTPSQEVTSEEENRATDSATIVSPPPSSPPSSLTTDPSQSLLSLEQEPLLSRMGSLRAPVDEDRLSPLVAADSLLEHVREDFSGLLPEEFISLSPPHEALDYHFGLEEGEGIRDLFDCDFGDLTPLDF
How it was run: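 First, HepG2 cells were transfected with reporter transcription units. Next, they were dosed for 24 h. Then RNA was isolated, converted to cDNA, PCR-amplified, FAM-labeled, HpaI-digested and analyzed by capillary electrophoresis.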

[19] = ATG_M_61_CIS: Attagene CIS-FACTORIAL HepG2 Assay for M61 Transcription Factor (Internal Marker) (AID 2282937); conditions: HepG2 Attagene CIS-FACTORIAL M61 internal marker reporter; actives raise or lower the signal
How it was run: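 Fluorescence from labelled cDNA fragments, separated by capillary electrophoresis, quantifies reporter induction. HepG2 cells bearing transiently transfected cis-promoter MRTUs were incubated with test chemical for 24 h; DMSO defined baseline for gain/loss fitting.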

[20] = ATG_GATA_CIS: Attagene CIS-FACTORIAL HepG2 Assay for human GATA Binding Protein (AID 2282944); conditions: HepG2 GATA cis-element reporter, Attagene multiplex mRNA; actives raise or lower the signal
How it was run: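 Measures endogenous transcription factor-driven reporter mRNA in HepG2 cells transiently carrying cis-regulated constructs. 24 h dosing; RNA via oligo(dT) reverse transcription, PCR, HpaI digestion, capillary electrophoresis; fitted relative to DMSO.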

Measured: AC50

OCCN1CN(CCO)CN(CCO)C1
active: [3] 63.4 µM | [7] 144 µM | [9] 173 µM | [15] 162 µM
not listed: [17] | [18] | [19] | [20]
inactive: all other assays above

CCCCCCC(C)(C)C(=O)O
active: [5] 137 µM | [9] 130 µM | [11] 27.6 µM
not listed: [4]
inactive: all other assays above

CCCCc1oc2ccccc2c1C(=O)c1cc(I)c(OCCN(CC)CC)c(I)c1
active: [1] 95 µM | [2] 20 µM | [3] 18.4 µM | [4] 55.1 µM | [5] 20.2 µM | [19] 89.1 µM | [9] 20.3 µM | [10] 97.7 µM
not listed: [7] | [16] | [17]
inactive: all other assays above

CC(=O)Nc1ccc(S(N)(=O)=O)cc1
not listed: [14] | [17] | [18] | [20]
inactive: all other assays above

CCCCC(CC)C(=O)O (stereo not drawn)
not listed: [4] | [7] | [11] | [15] | [16]
inactive: all other assays above

Cc1cc(C(=C2C=CC(=Nc3ccc(S(=O)(=O)O)cc3)C=C2)c2ccc(Nc3ccc(S(=O)(=O)O)cc3)cc2)cc(S(=O)(=O)O)c1N
not listed: [4]
inactive: all other assays above

O=C1OC(=O)c2cc(-c3ccc4c(c3)C(=O)OC4=O)ccc21
not listed: [4] | [14] | [15] | [20]
inactive: all other assays above
